# Hits are enriched below; roughly 1.7% of the tested compounds scored in any of these assays.
# GLP-1R agonist: agonists of human GLP-1 receptor | actives 0.007% (n = 380,000) | P43220 | Potency, µM (doses to about 45.6 µM), inactives show at the highest dose activation, most hits filed as activators | AID 624172 | HEK293 GLP-1R CRE-luciferase, luminescence, 4-6 h; cells express a hypersensitive GLP-1R form; also: potency is read from the fitted curve at half-maximal effect; % of control where 0% means no effect
# GLP1R cytotox: cytotoxicity counter-screen for GLP-1 receptor inverse agonists. Potency, µM (titrated, usually from 38.3 µM), for the others: at the highest dose activity change, negative = inhibition, most hits filed as inhibitors. AID 624418. actives 0.13% (n = 410,000). HEK293 cAMP-luciferase reporter cells, luminescence, 24 h;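 also: loss of luciferase light is scored as toxicity; potency is read from the fitted curve at half-maximal effect; % is scaled to controls: 0 for no effect and ±100 for the full control effect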
#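 A 23 nL compound transfer followed 12 hours of cell culture at 37 deg C; exposure then lasted 24 hr. Luciferase assay detection reagent was dispensed and plates read for luminescence after a 12 min room-temperature wait.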
# PTHR1 agonist: agonists of human PTHR1 parathyroid hormone receptor; Q03431; HEK293 GP2 PTHR1 cells, GloSensor cAMP luminescence, 1 h; Potency, µM (doses to about 115 µM), for the others: at the highest dose activation, usual class: activators; actives 0.075% (n = 410,000); AID 743266; also: potency is read from the fitted curve at half-maximal effect; nearly all actives have a fitted effect of over 55% in size
# Target sequence (Q03431 whole entry, looked up): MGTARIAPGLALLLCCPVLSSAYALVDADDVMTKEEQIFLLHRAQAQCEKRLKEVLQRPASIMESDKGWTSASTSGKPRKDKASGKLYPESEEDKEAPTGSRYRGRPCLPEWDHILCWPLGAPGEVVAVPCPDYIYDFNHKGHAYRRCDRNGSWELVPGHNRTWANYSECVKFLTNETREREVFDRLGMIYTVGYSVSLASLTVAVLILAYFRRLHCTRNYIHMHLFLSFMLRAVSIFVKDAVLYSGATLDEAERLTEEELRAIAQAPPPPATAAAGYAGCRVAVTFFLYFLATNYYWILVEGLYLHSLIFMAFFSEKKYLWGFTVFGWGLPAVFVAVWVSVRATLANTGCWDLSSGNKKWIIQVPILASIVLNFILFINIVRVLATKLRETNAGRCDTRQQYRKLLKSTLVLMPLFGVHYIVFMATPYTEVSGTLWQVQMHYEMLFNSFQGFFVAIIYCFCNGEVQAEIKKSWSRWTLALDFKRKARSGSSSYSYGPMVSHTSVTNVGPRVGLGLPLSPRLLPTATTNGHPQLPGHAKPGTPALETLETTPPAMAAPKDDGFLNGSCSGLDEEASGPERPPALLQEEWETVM
#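 HEK-293-derived GP2 cells expressing PTHR1 and a GloSensor cAMP reporter, 3,000/well, plated overnight, given luciferin plus IBMX (each 0.5 mM as added) for 1 h at 37 °C, then compound for 1 h at 37 °C. Luminescence was read after 15 min at room temperature.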
# LDHA block: blocks human lactate dehydrogenase A. actives 0.15% (n = 480,000). purified LDHA, NADH/diaphorase-resazurin fluorescence; active compounds read low. activity change, % (values are at about 110 or 230 µM). P00338; in the data active = activity change below about -30%; inconclusive = mostly about -25% to -30%;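 also: plate controls were DMSO wells for no effect and wells without enzyme for full effect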
#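 Remaining NADH was detected by diaphorase (0.133 mg/mL) converting 37 µM resazurin to fluorescent resorufin, read at 0 and 20 minutes. The preceding 5-minute room-temperature reaction used 2 nM LDHA, 0.2 mM sodium pyruvate and 0.06 mM NADH at pH 7.4.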
# IDH1 R132H inh: human IDH1 R132H inhibition. IDH1-R132H enzyme, NADPH consumption, diaphorase/resazurin fluorescence. Potency, µM (highest dose often 76.6 µM), for inactives: at the top dose activity change, negative = inhibition, hits mostly inhibitors. O75874. actives 0.093% (n = 390,000); also: potency is read from the fitted curve at half-maximal effect; % is scaled to controls: 0 for no effect and ±100 for the full control effect; nearly all actives have a fitted effect of over 65% in size
#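 IDH1-R132H (0.5 ug/mL dispensed) in pH 7.5 Tris buffer was preincubated 30 min with compound, then given a substrate mix of 0.016 mM NADPH and 2 mM alpha-KG for 80 min at room temperature; remaining NADPH was read by diaphorase/resazurin fluorescence.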
# GLP1R inv ag: inverse agonists of human GLP-1 receptor | HEK293 GLP-1R CRE-luciferase, luminescence, 24 h; GLP-1R form is constitutively active | Potency, µM (doses to about 38.3 µM), for inactives: at the highest dose activity change, negative = inhibition, most hits filed as inhibitors | actives 1.6% (n = 410,000) | AID 624417; also: potency is read from the fitted curve at half-maximal effect; % is scaled to controls: 0 for no effect and ±100 for the full control effect; nearly all actives have a fitted effect of over 55% in size
#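 HEK293 cells stably co-expressing constitutively active GLP-1R and a cAMP-responsive luciferase reporter were seeded in DMEM with 10% Nu serum, given compounds after 12 h, and incubated 24 h at 37 deg C. Luminescence was then read.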
# Active calls of the source: *; i = inactive; ? = inconclusive; · = not tested or not shown; [ ] = remark or other dose. Unless noted, calls follow the shape of the dose curve; as a rule, active = well fitted curve in the direction sought with a large enough effect; inconclusive = small, poorly fitted or top-dose-only effect, or another doubt; inactive = no such curve, though single readings can be large; an effect the other way counts as inactive or inconclusive.
SMILES,GLP-1R agonist,GLP1R cytotox,PTHR1 agonist,LDHA block,IDH1 R132H inh,GLP1R inv ag
CC(=O)Oc1c2occc2cc2ccc(=O)oc12,-5.5%,4.8%,-19.2%[57.5 µM],5.7,1.6%,13.9%
Cc1cc(C)nc(NC(=O)/C=C/c2ccccc2Cl)c1,1.8%,2.8%,-36.7%,4.4,6.1%,?
O=C(NCc1ccccc1CN1CCCC1)c1ccc(S(=O)(=O)Nc2ccccc2)cc1,-0.2%,-28.6%,-19.4%,-6.5,-3.2%,12.6µM*
CCCCCC1CC1C(=O)N/N=C/c1ccc(N(C)C)cc1 (stereo unspecified),11.6%,-6.6%,-11.0%,-1.7,-0.2%,7.94µM*
Cc1nc2c(-c3ccc(Cl)cc3)cnn2c(N)c1-c1ccc(F)cc1,-1.9%,3.5%,-33.5%,1.4,-4.5%,?
CCCCNC(=O)CSc1c2c(nc3ccc(Cl)cc13)CCCC2,·,-12.3%,-79.1%,4.9,3.3%,-26.6%
COCCN=c1scc(-c2ccccc2)n1/N=C/c1c[nH]c2ccccc12,13.6%,-8.7%,-54.7%,-3.5,-11.6%,3.98µM*
CCc1c(C)sc(NC(=O)c2ccc3c(c2)OCO3)c1C(=O)OC(C)C,·,·,·,1.0,·,·
C1CCCCCC(NCCN2CCNCC2)CCCCC1,-2.8%,11.2µM*,i,1.0,0.6%,6.31µM*
CCOC(=O)C(Cc1nc(OCc2ccccc2)cc(OCc2ccccc2)n1)=NO,-3.0%,-14.7%,-34.7%,1.3,3.4%,?
Cc1cc(OCc2coc(-c3ccccc3)n2)ccc1Cl,·,·,·,-5.5,·,·
Cc1ccc(C2(C)NC(=O)N(CC(=O)Nc3ccc(Cl)c(S(=O)(=O)N4CCCCC4)c3)C2=O)cc1 (stereo unspecified),-2.7%,-13.2%,-8.8%,-1.1,3.6%,10µM*
Cc1ccc(C(=O)OCC(=O)NCc2ccco2)cc1S(=O)(=O)Nc1cccc(Cl)c1,·,·,·,9.3,·,·
COc1ccc(C(=O)CSc2nc(-c3ccccn3)nc(C)c2Cl)cc1,1.6%,11.2µM*,-40.0%,-3.0,4.8%,?
N#CC(C#N)=C(Nc1ccc(F)cc1)SCc1cccc(Br)c1,-8.2%,8.8%,-33.2%,-2.9,3.9%,2µM*
O=C(Nc1ccccc1)N1CCc2c([nH]c3ccccc23)C1C(F)(F)F (stereo unspecified),1.8%,8.3%,-52.1%,0.2,-4.1%,2.82µM*
C(=C\c1ccccc1)/CSc1nnc(-c2ccccn2)n1Cc1ccco1,15.3%,?,-9.0%[57.5 µM],-2.4,-4.3%,3.98µM*
O=C(Cn1ncc2c3ccccc3n(Cc3ccccc3)c2c1=O)N1CCCCCC1,·,-14.6%,i,-2.7,-1.8%,-17.5%
O=C(NCCC1=CCCCC1)c1ccc(Cl)c(S(=O)(=O)N2CCCCC2)c1,7.9%,1.8%,-94.3%,-0.2,-10.3%,3.55µM*
COC(=O)CSc1ncnc2c1cnn2Cc1ccccc1,-0.9%,-9.7%,i,-9.8,3.8%,5.3%
O=C(COC(=O)c1ccc2c(c1)NC(=O)CS2)NCc1cccs1,·,·,·,10.6,·,·
O=C(CN1C(=O)NC(c2ccccc2)(c2ccccc2)C1=O)N1CCN(c2ccc(F)cc2)CC1,0.3%,?,i,1.3,7.7%,7.94µM*
COc1ccc(NC(=O)CSc2nnc(-c3ccccc3Cl)n2Cc2ccco2)c(OC)c1,-2.7%,-26.5%,i,-5.7,7.5%,7.08µM*
N=c1c2c(ncn1Cc1ccco1)Oc1c(ccc3ccccc13)C2c1ccccc1 (stereo unspecified),17.6%,?,-14.7%,-6.1,-6.4%,3.98µM*
CCOC(=O)c1c(NC(NC(=O)C(C)C)C(Cl)(Cl)Cl)sc2c1CCC2 (stereo unspecified),-4.3%,-2.6%,i,-1.8,1.7%,5.62µM*
SMILES,GLP-1R agonist,GLP1R cytotox,PTHR1 agonist,LDHA block,IDH1 R132H inh,GLP1R inv ag
Cc1noc(C)c1COC(=O)c1ccccc1Sc1ccccc1C#N,10.1%,-16.4%,-34.7%,-5.5,10.3%,8.91µM*
CC(NC(=O)C(C)NC(=O)CNC(=O)OCc1ccccc1)C(=O)O (stereo unspecified),·,·,·,-1.3,·,·
CC(C1CC1)N(Cc1ccccc1)C(=S)Nc1cccc(C(F)(F)F)c1 (stereo unspecified),1.1%,-8.5%,-25.5%,-0.5,3.1%,10µM*
CC(C)(C)Cc1c(-c2ccc(Cl)cc2)nc2ccc(Br)cn12,-2.6%,?,-87.6%,2.4,0.0%,10µM*
CC(C)CNC(=O)c1ccccc1NC(=O)c1ccc(CSc2ccccc2)cc1,5.9%,0.4%,i,-1.7,-1.0%,?
Cc1ccc(S(=O)(=O)N2CCN(C(=O)CN3CCCCC3)C2c2ccccc2)cc1 (stereo unspecified),·,·,·,3.3,·,·
Cc1nn(C(=O)C2CCCN2S(=O)(=O)c2ccc(Cl)cc2)c(C)c1Sc1ccccc1 (stereo unspecified),·,·,·,-15.4,·,·
COc1ccc(-c2coc3cc(OCC(=O)NCc4ccc(Cl)cc4)ccc3c2=O)cc1OC,·,·,·,-4.9,·,·
O=C(COC(=O)c1cccc(NC(=O)c2ccco2)c1)c1ccccc1,·,·,·,-3.2,·,·
NC(=O)c1cccc(-c2cnc(N)c(C(=O)c3cccnc3)n2)c1,-11.8%,-14.0%,8.1%,-9.9,-7.4%,3.55µM*
Cn1c(CN2CCOCC2)nnc1SCc1ccc(Cl)c(Cl)c1,·,·,·,0.2,·,·
COc1ccc(Nc2cc(C)c3cc(NC(=O)COc4cccc(C)c4)ccc3n2)cc1,-4.9%,-12.0%,-33.5%,-2.1,7.6%,10µM*
CCc1cccc(OCC(=O)Nc2ccc(C)c(S(=O)(=O)N3CCCCCC3)c2)c1,7.1%,6.6%,-18.8%,-0.1,4.3%,5.01µM*
COC(=O)c1c(C)oc2ccc(N(C(=O)c3ccncc3)S(=O)(=O)c3ccc(OC)cc3)cc12,·,?,-67.0%,-1.3,-12.2%,?
CCOC(=O)C(=CNNc1cccc(Cl)c1)C(=O)OCC,-2.7%,-3.4%,-17.0%,7.5,2.7%,5.01µM*
S=C(CSc1ccccc1)Nc1cccc2ccccc12,-1.5%,?,-5.3%,6.5,9.0%,6.31µM*
CC1(C)CC(NC(=O)/C=C/C(=O)NC2CC(C)(C)NC(C)(C)C2)CC(C)(C)N1,·,·,·,-1.9,·,·
NS(=O)(=O)c1cccc(NC(=S)NC(=O)C23CC4CC(CC(C4)C2)C3)c1,10.1%,-16.2%,-21.3%,-5.7,5.7%,1.26µM*
Cc1cccc(C(=O)Nc2nonc2-c2ccc(OC(C)C)cc2)c1,·,·,·,3.9,·,·
